Screens deposited in PubChem BioAssay by several laboratories.
CYP2C19 inhib – blocks human cytochrome P450 2C19. P33261. CYP2C19 Supersomes, luciferin-H EGE luminescence, 30 min. inhibition, % at 5 µM. 96,000 tested, 21% active. AID 778;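 active = CYP2C19 inhibition above a set limit at 5 µM in the primary screen, cut at about 50% in these data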
sEH act – activators of human soluble epoxide hydrolase; purified human sEH enzymatic activity, activator screen; 91,000 tested, 0.04% active; activation, % at 2 µM; P34913; AID 717; in the data active = activation above about 37%
CYP2C9 inh – human CYP2C9 inhibition | CYP2C9 Supersomes, luciferin-H conversion, luminescence | inhibition, % at 5 µM | 96,000 tested, 20% active | P11712;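 active = blocking of liver enzyme CYP2C9 beyond about 50% at 5 µM, limit read from the data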
Target sequence (P11712 whole entry, looked up): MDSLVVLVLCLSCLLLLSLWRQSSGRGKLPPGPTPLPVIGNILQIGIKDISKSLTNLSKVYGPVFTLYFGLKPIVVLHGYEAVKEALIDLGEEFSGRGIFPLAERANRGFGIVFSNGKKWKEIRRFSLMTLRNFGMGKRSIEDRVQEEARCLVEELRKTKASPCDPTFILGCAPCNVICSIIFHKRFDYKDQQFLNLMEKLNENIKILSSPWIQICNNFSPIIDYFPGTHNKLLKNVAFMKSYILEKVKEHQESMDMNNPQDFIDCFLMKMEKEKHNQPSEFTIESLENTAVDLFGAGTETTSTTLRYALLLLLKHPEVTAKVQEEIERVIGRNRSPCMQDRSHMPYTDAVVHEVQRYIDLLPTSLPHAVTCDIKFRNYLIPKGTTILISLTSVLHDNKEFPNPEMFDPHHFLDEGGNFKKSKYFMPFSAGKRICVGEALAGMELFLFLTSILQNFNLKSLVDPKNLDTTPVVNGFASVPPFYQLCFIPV
sEH inh – soluble epoxide hydrolase (human) inhibition | P34913 | recombinant human sEH enzymatic activity assay | inhibition, % at 2 µM | 91,000 tested, 0.34% active; in the data active = inhibition above about 80%
CYP2C19 act – increases human CYP2C19 enzyme activity; recombinant CYP2C19, luciferin-H EGE luminescence; stronger effect = higher value; 0 = fully inhibited enzyme, 1 = untreated enzyme; activation factor at 5 µM; 96,000 tested, under 10 active;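 active = activation factor of at least 2 at 5 µM in the primary screen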
CYP2C9 act – CYP2C9 (human) activation; recombinant CYP2C9, luciferin-H conversion, luminescence; stronger effect = higher value; factor 1 = untreated enzyme, 0 = blocked; activation factor at 5 µM; P11712; AID 1024; 96,000 tested, 1.4% active;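 active = activation factor of 2 or more for CYP2C9 at a 5 µM dose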
Numbers stand for hits. Compounds with a hit are over-represented: about 27% of the library has one in this group of screens.

Screening O=C(CSc1nc2ccccc2o1)Nc1ccc(N2CCOCC2)cc1 returned CYP2C19 inhib inactive, sEH act inactive, CYP2C9 inh inactive, sEH inh inactive, CYP2C19 act inactive and CYP2C9 act inactive.
`Cc1ccc(CNC(=O)CS(=O)Cc2nc(-c3cccs3)oc2C)cc1` (stereo not drawn) gave CYP2C19 inhib inactive, sEH act inactive, CYP2C9 inh inactive, sEH inh inactive, CYP2C19 act inactive and CYP2C9 act inactive.
`O=C(c1ccccc1)c1ccc(Oc2ncccn2)cc1` gave CYP2C19 inhib 62.6, CYP2C9 inh inactive, CYP2C19 act inactive and CYP2C9 act inactive.
C=CCn1c(SCc2ccc3nonc3c2)nnc1-c1cccs1 was read as CYP2C19 inhib 99, sEH act inactive, CYP2C9 inh 76, sEH inh inactive, CYP2C19 act inactive and CYP2C9 act inactive.
`O=C(COc1ccccc1Cl)OCC(=O)N1CCN(S(=O)(=O)c2ccccc2)CC1` gave CYP2C19 inhib inactive, sEH act inactive, CYP2C9 inh inactive, sEH inh inactive, CYP2C19 act inactive and CYP2C9 act inactive.
`COc1cc2oc3ccccc3c2cc1N(CC(=O)N1CCCCC1)S(=O)(=O)c1ccc(C)cc1` gave CYP2C19 inhib inactive, sEH act inactive, CYP2C9 inh inactive, sEH inh inactive, CYP2C19 act inactive and CYP2C9 act inactive.
CCc1ccc(-c2nc(CSCC(=O)N3CCN(c4ccccn4)CC3)c(C)o2)cc1 was read as CYP2C19 inhib inactive, sEH act inactive, CYP2C9 inh 64.4, sEH inh inactive, CYP2C19 act inactive and CYP2C9 act inactive.
Screening Cc1ccc(NC(=O)N(CCCN2CCOCC2)Cc2cc3cc4c(cc3[nH]c2=O)OCO4)cc1 returned CYP2C19 inhib inactive, sEH act inactive, CYP2C9 inh inactive, sEH inh inactive, CYP2C19 act inactive and CYP2C9 act inactive.
O=C(CCCSc1nnnn1-c1cccc2ccccc12)c1ccc(F)cc1 was read as CYP2C19 inhib inactive, sEH act inactive, CYP2C9 inh inactive, sEH inh inactive, CYP2C19 act inactive and CYP2C9 act 2.4.
For CCN(CC)CC(O)COc1ccc2c(c1)OCO2 (stereo not drawn) the results were CYP2C19 inhib inactive, sEH act inactive, CYP2C9 inh inactive, sEH inh inactive, CYP2C19 act inactive and CYP2C9 act inactive.
CC(C)COC(=O)n1c(SCC(=O)N(C)C)nc2ccccc21 was read as CYP2C19 inhib 65, sEH act inactive, CYP2C9 inh 78, sEH inh inactive, CYP2C19 act inactive and CYP2C9 act inactive.
CCc1c(C)nc(SCCOc2ccc(OC(C)C)cc2)[nH]c1=O was read as CYP2C19 inhib inactive, sEH act inactive, CYP2C9 inh inactive, sEH inh inactive, CYP2C19 act inactive and CYP2C9 act inactive.
COc1cccc(/C=N\NC(=O)c2cc(OCC(F)(F)F)ccc2OCC(F)(F)F)c1 was read as CYP2C19 inhib inactive, CYP2C9 inh inactive, CYP2C19 act inactive and CYP2C9 act inactive.
`O=C(Nc1ccc(NC(=O)C2CCCCC2)nc1)c1ccco1` gave CYP2C19 inhib 61.3, sEH act inactive, CYP2C9 inh inactive, sEH inh inactive, CYP2C19 act inactive and CYP2C9 act inactive.
`COc1ccc(OC)c(C(C(=O)NCc2ccco2)N(C(=O)Cn2nnc3ccccc32)C(C)C)c1` (stereo not drawn) gave CYP2C19 inhib 62, sEH act inactive, CYP2C9 inh inactive, sEH inh inactive, CYP2C19 act inactive and CYP2C9 act inactive.
Screening O=C(NCc1ccccc1)c1cccc(OCC(=O)N2CCN(C(=O)c3ccco3)CC2)c1 returned CYP2C19 inhib inactive, sEH act inactive, CYP2C9 inh inactive, sEH inh inactive, CYP2C19 act inactive and CYP2C9 act inactive.
Screening O=C1CC(c2ccccc2)c2c(O)cc(O)cc2O1 (stereo not drawn) returned CYP2C19 inhib 63, sEH act inactive, CYP2C9 inh 79, sEH inh inactive, CYP2C19 act inactive and CYP2C9 act inactive.
For O=C1c2ccccc2C(=O)N1CCCCN(C(=O)c1ccc([N+](=O)[O-])cc1)c1ccc(Cl)cc1 the results were CYP2C19 inhib inactive, sEH act inactive, CYP2C9 inh 54.2, sEH inh inactive, CYP2C19 act inactive and CYP2C9 act inactive.
Cc1cc(NC(=O)c2ccccc2Cl)no1 was read as CYP2C19 inhib inactive, sEH act inactive, CYP2C9 inh inactive, sEH inh inactive, CYP2C19 act inactive and CYP2C9 act inactive.
CCOc1cc(/C=N\NC(=O)c2ccc(NC(=O)CC)cc2)ccc1OC(=O)c1ccccc1 was read as CYP2C19 inhib inactive, sEH act inactive, CYP2C9 inh inactive, sEH inh inactive, CYP2C19 act inactive and CYP2C9 act inactive.
For COC(=O)c1cccc(NC(=O)Cn2cnc3ccccc3c2=O)c1 the results were CYP2C19 inhib 75, sEH act inactive, CYP2C9 inh 98, sEH inh inactive, CYP2C19 act inactive and CYP2C9 act inactive.
Cc1cc(C)nc(NC(=NCCc2c[nH]c3ccccc23)NC(=O)c2ccco2)n1 was read as CYP2C19 inhib 96, sEH act inactive, CYP2C9 inh 99, sEH inh inactive, CYP2C19 act inactive and CYP2C9 act inactive.
COc1cc(N2C(=O)c3ccccc3C2=O)c(Cl)cc1C(=O)OCC(=O)NCc1ccco1 was read as CYP2C19 inhib inactive, sEH act inactive, CYP2C9 inh inactive, sEH inh inactive, CYP2C19 act inactive and CYP2C9 act inactive.
`COc1ccc(Cl)cc1NC(=O)c1nc2nc(C)cc(C(F)F)n2n1` gave CYP2C19 inhib inactive, CYP2C9 inh inactive, CYP2C19 act inactive and CYP2C9 act 3.6.
Screening CCOC(=O)C1=NN(c2ccccc2)C2(S1)SC(C(C)=O)=C(C)N2c1ccccc1 (stereo not drawn) returned CYP2C19 inhib inactive, sEH act inactive, CYP2C9 inh inactive, sEH inh inactive, CYP2C19 act inactive and CYP2C9 act inactive.
`Cc1cc(Cl)c(S(=O)(=O)NC(C(=O)O)C(C)C)cc1OCC(=O)NC1CCCCC1` (stereo not drawn) gave CYP2C19 inhib inactive, sEH act inactive, CYP2C9 inh inactive, sEH inh inactive, CYP2C19 act inactive and CYP2C9 act inactive.
For CN(CCOc1ccccc1)S(=O)(=O)c1ccc2oc3ccccc3c2c1 the results were CYP2C19 inhib 52, sEH act inactive, CYP2C9 inh inactive, sEH inh inactive, CYP2C19 act inactive and CYP2C9 act inactive.
Screening Cc1cc(C(F)(F)F)n2nc(-c3cnn(C)c3C(F)(F)F)cc2n1 returned CYP2C19 inhib inactive, sEH act inactive, CYP2C9 inh inactive, sEH inh inactive, CYP2C19 act inactive and CYP2C9 act inactive.
CC1CCN(S(=O)(=O)c2ccc(S(=O)(=O)N3CCN4CCCC4C3)cc2)CC1 (stereo not drawn) was read as CYP2C19 inhib inactive, CYP2C9 inh inactive, CYP2C19 act inactive and CYP2C9 act inactive.
CC(C)CC(OC(=O)c1ccco1)C(=O)NC1CCCCC1 (stereo not drawn) was read as CYP2C19 inhib 83, sEH act inactive, CYP2C9 inh 87, sEH inh inactive, CYP2C19 act inactive and CYP2C9 act inactive.
Screening CCCOC(=O)C1C2C=CC(C3CC23)C1C(=O)OCC(=O)c1ccccc1 (stereo not drawn) returned CYP2C19 inhib 91, sEH act inactive, CYP2C9 inh 73, sEH inh inactive, CYP2C19 act inactive and CYP2C9 act inactive.
